# Reference: the supplement of paper PMC8728848
# The sample as a whole holds a higher share of the strongest signals than the screen did.
# B1: Siglec-7-SA-PE-180 (Homo sapiens), Q9Y286 (protein)
# chain: MLLLLLLPLLWGRERVEGQKSNRKDYSLTMQSSVTVQEGMCVHVRCSFSYPVDSQTDSDPVHGYWFRAGNDISWKAPVATNNPAWAVQEETRDRFHLLGDPQTKNCTLSIRDARMSDAGRYFFRMEKGNIKWNYKYDQLSVNVTALTHRPNILIPGTLESGCFQNLTCSVPWACEQGTPPMISWMGTSVSPLHPSTTRSSVLTLIPQPQHHGTSLTCQVTLPGAGVTTNRTIQLNVSYPPQNLTVTVFQGEGTASTALGNSSSLSVLEGQSLRLVCAVDSNPPARLSWTWRSLTLYPSQPSNPLVLELQVHLGDEGEFTCRAQNSLGSQHVSLNLSLQQEYTGKMRPVSGVLLGAVGGAGATALVFLSFCVIFIVVRSCRKKSARPAADVGDIGMKDANTIRGSASQGNLTESWADDNPRHHGLAAHSSGEEREIQYAPLSFHKGEPQDLSGQEATNNEYSEIKIPK
# Experiments:
# Experiment in all cases: glycan array binding signal (z-score within array); higher = stronger binding
# Conditions in all cases: glycan notation: IUPAC condensed, linker removed
# [1] = molecular target: Neu5Ac(a2-6)Gal(b1-4)GlcNAc(b1-2)Man(a1-3)[Gal(b1-4)GlcNAc(b1-2)Man(a1-6)]Man(b1-4)GlcNAc(b1-4)GlcNAc
# In short: (§1)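 The binding signal is a Z-score computed within each array and averaged over linkers. Arrays of the same protein sequence at different concentrations or buffers were also averaged together. Data originate from 3228 arrays in the Consortium for Functional Glycomics database, kept only where the protein sequence was available.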
# [2] = molecular target: Neu5Ac(a2-6)Gal(b1-4)GlcNAc(b1-3)Gal(b1-4)GlcNAc(b1-3)GalNAc
# In short: as §1
# [3] = molecular target: Neu5Ac(a2-6)GalNAc(b1-4)GlcNAc6S
# In short: as §1
# [4] = molecular target: Neu5Ac(a2-8)Neu5Ac
# In short: as §1
# [5] = molecular target: Neu5Ac(a2-8)Neu5Ac(a2-3)[Gal(b1-3)GalNAc(b1-4)]Gal(b1-4)Glc
# In short: as §1
# [6] = molecular target: Neu5Gc(a2-3)Gal(b1-3)GlcNAc
# In short: as §1
# [7] = molecular target: Neu5Gc(a2-6)GalNAc
# In short: as §1
# [8] = molecular target: Neu5Gc(b2-6)Gal(b1-4)GlcNAc
# In short: as §1
binder,measurement,setting,value
B1,glycan array binding signal (z-score),[1],-0.303
same,glycan array binding signal (z-score),[2],-0.587
same,glycan array binding signal (z-score),[3],0.866
same,glycan array binding signal (z-score),[4],2.11
same,glycan array binding signal (z-score),[5],-0.067
same,glycan array binding signal (z-score),[6],-0.155
same,glycan array binding signal (z-score),[7],2.26
same,glycan array binding signal (z-score),[8],-0.05
